Results filed as inconclusive are left out. Entries that show only a call come without a potency. Active and inactive are the calls of the source. The call rests on the fitted dose curve; in most records, active means well fitted inhibition curve with a large enough effect; inconclusive means small, poorly fitted or top-dose-only effect; inactive means flat fitted curve, though single readings scatter.
Biological target: Calcium and integrin-binding protein 1 (Homo sapiens) (UniProt Q99828)
Assay: Primary qHTS for Identification of Calcium Integrin Binding Protein 1 (CIB1) Competitor (AID 1508620);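 further: GST tagged CIB1 binding a fluorescein labelled alphaIIb integrin peptide tracer; top concentration of the series differs between compounds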
Method in brief: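 Fluorescence polarization competition: CIB1-GST (1 uM final) preincubated with compound 15 min at room temperature, then FITC-labeled alphaIIb peptide (100 nM final) added for another 15 min. Polarization read at Ex 480/Em 540.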

Chain of Calcium and integrin-binding protein 1 (Homo sapiens) (Q99828 whole entry, looked up): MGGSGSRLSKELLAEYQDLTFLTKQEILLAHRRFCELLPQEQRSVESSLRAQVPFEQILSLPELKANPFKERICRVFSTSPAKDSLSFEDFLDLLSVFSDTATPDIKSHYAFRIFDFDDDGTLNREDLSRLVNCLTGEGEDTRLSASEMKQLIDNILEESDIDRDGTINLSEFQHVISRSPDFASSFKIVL

| SMILES | Potency |
| --- | --- |
| O=C(NCc1ccccc1)Nc1ncnc2c1C(c1ccccc1)c1c(ccc3ccccc13)O2 (configuration not stated) | inactive |
| CCc1ccc(NC(=O)c2cnn3c(C)cc(C)nc23)cc1 | inactive |
| CC(=O)N1CCc2cc(-c3nc(NC(=O)Cc4ccc5c(c4)OCO5)sc3C)ccc21 | inactive |
| COc1ccc(C(=O)N(Cc2ccccc2)Cc2ccccc2)c(O)c1 | inactive |
| O=C(/C=C/c1c(F)c(F)c(F)c(F)c1F)Nc1cccc([S+](=O)([O-])Nc2ccccc2F)c1 | inactive |
| Nc1scc2c(C(=O)O)nn(-c3ccccc3)c(=O)c12 | inactive |
| Cc1ccc(NC(=O)CN2C(=O)N/C(=C\c3cccn3-c3cccc(-c4nn[nH]n4)c3)C2=O)cc1 | inactive |
| FC(F)(F)c1ccccc1-c1nc(NCc2ccc(Cl)c(Cl)c2)c2ccccc2n1 | inactive |
| Cc1ccc(NS(=O)(=O)c2ccc3c(c2)CCC(=O)N3)cc1Cl | inactive |
| O=C1NS(=O)(=O)c2cc3c(cc21)C(=O)NS3(=O)=O | inactive |
| CC1=C(C(=O)Nc2ccccc2)C(c2ccccc2Br)N=C(Nc2nc3ccccc3o2)N1 (configuration not stated) | inactive |
| Cc1cc(NS(=O)(=O)c2ccc(NC(=O)Cc3ccc4ccccc4c3)cc2)no1 | inactive |
| O=C(Nc1ccc(Cl)nc1)Nc1nnc(-c2ccncc2)s1 | inactive |
| COc1cc(OC)c(C(CC(=O)N2CC(C)CC(C)C2)c2ccc3c(c2)OCO3)c(OCC#N)c1 (configuration not stated) | inactive |
| O=C1c2ccccc2NC(c2ccc(Br)o2)N1O (configuration not stated) | inactive |
| COc1cc(OC)cc(-c2nnc3n2N=C(c2ccc(OC)cc2OC)CS3)c1 | inactive |
| NC(=O)C1CCN(c2nc(-c3ccc(OCc4ccccc4)cc3)cs2)CC1 | inactive |
| CCOC(=O)c1ccoc1-c1ccc2ncnc(NCc3csc(C)n3)c2c1 | inactive |
| CN(C)C1CCN(Cc2cc(COCc3ccccc3)c3cccnc3c2O)C1 (configuration not stated) | inactive |

| SMILES | Potency |
| --- | --- |
| Cc1sc(NC(=O)Cc2ccc3c(c2)OCO3)nc1-c1ccc2c(c1)CCN2C(=O)c1ccccc1F | inactive |
| CS(=O)(=O)c1ccc(C(=O)OCC(=O)N2CCOCC2)cc1[N+](=O)[O-] | inactive |
| Cc1ccc(OCCn2c(CCNC(=O)C(C)(C)C)nc3ccccc32)cc1 | inactive |
| Oc1cc(NCc2ccc(Cl)cc2)cc2cccnc12 | inactive |
| CCCCN(CCCNC(=S)NCCCc1cnc[nH]1)c1ccc(Br)cn1 | inactive |
| O=C(OCC#CCSc1nnc(-c2ccc3ccccc3c2)o1)c1ccc(F)cc1 | inactive |
| Cc1cc2c(s1)c1cnn(Cc3c(F)c(F)cc(F)c3F)c(=O)c1n2C | inactive |
| Nc1ccc(C(=O)Nc2ccc(-c3nc4ccccc4[nH]3)cc2)cc1Cl | inactive |
| COc1cccc(CNc2ccc(S(=O)(=O)Nc3nc4c(C)cccc4s3)cc2)c1O | inactive |
| CN(CCC1CCCO1)c1ncnc2ccc(-c3ccc4c(c3)OCO4)cc12 (configuration not stated) | inactive |
| COc1cc(O)c(C(CC(=O)N2CCCCCC2)c2ccc3c(c2)OCO3)c(OC)c1 (configuration not stated) | inactive |
| O=C1c2ccccc2NC(c2ccc(-c3ccc(Br)cc3)o2)N1O (configuration not stated) | inactive |
| O=C1c2ccccc2C(=O)N1c1cnc2ccccc2c1 | inactive |
| O=C1Nc2ccccc2/C1=C/c1cccc(C(=O)O)c1 | inactive |
| Cc1nc(NCc2ccc(-c3cccnc3)cc2)c2ccccc2n1 | inactive |
| Brc1cnc2nc(SCc3cccnc3)[nH]c2c1 | inactive |
| Cc1cc(C=CC#N)cc(C)c1Nc1nc(Nc2ccc3c(c2)CCC3)c2[nH]cnc2n1 | inactive |
| Cn1ncc(Cl)c1C1N=C(Nc2nc3ccccc3o2)NC2=C1C(=O)CCC2 (configuration not stated) | inactive |

Reference: PubChem BioAssay (NCATS)
